Source: the supplement of paper PMC8728848
This is one part of a sample in which the strongest signals are shown more often than they occur.

Assays:
Experiment in all cases: glycan array binding signal (z-score within array); higher = stronger binding
Conditions in all cases: glycan notation: IUPAC condensed, linker removed
Man(a1-2)Man(a1-3)Man = biological target: Man(a1-2)Man(a1-3)Man
Outline: (§1)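 The binding signal is a Z-score computed within each array. Data were drawn from 3228 arrays in the Consortium for Functional Glycomics database, restricted to those with a known protein sequence. Scores were averaged over arrays of the same protein sequence at different concentrations or buffers, and over linkers, and negative values can be taken as non-binding.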

[1] = biological target: Man(a1-2)Man(a1-6)[Man(a1-3)]Man(a1-6)[Man(a1-2)Man(a1-2)Man(a1-3)]Man
Outline: as §1

[2] = biological target: Neu5Ac(a2-3)Gal(b1-3)GlcNAc(b1-2)Man
Outline: as §1

[3] = biological target: Neu5Ac(a2-3)Gal(b1-3)GlcNAc(b1-2)Man(a1-3)[GlcNAc(b1-4)][Neu5Ac(a2-3)Gal(b1-3)GlcNAc(b1-2)Man(a1-6)]Man(b1-4)GlcNAc(b1-4)GlcNAc
Outline: as §1

[4] = biological target: Neu5Ac(a2-3)Gal(b1-3)[Neu5Ac(a2-6)]GlcNAc(b1-3)[Fuc(a1-3)[Gal(b1-4)]GlcNAc(b1-6)]Gal(b1-4)Glc
Outline: as §1

[5] = biological target: Neu5Ac(a2-3)Gal(b1-4)GlcNAc(b1-2)Man(a1-3)[GlcNAc(b1-4)][Neu5Ac(a2-3)Gal(b1-4)GlcNAc(b1-2)Man(a1-6)]Man(b1-4)GlcNAc(b1-4)GlcNAc
Outline: as §1

[6] = biological target: Neu5Ac(a2-3)Gal(b1-4)GlcNAc(b1-3)Gal(b1-4)GlcNAc(b1-3)Gal(b1-4)GlcNAc(b1-2)Man(a1-3)[Neu5Ac(a2-3)Gal(b1-4)GlcNAc(b1-3)Gal(b1-4)GlcNAc(b1-3)Gal(b1-4)GlcNAc(b1-2)Man(a1-6)]GalNAc
Outline: as §1

[7] = biological target: Neu5Ac(a2-3)Gal(b1-4)GlcNAc(b1-3)Gal(b1-4)GlcNAc(b1-6)[Gal(b1-3)]GalNAc
Outline: as §1

[8] = biological target: Neu5Ac(a2-3)Gal(b1-4)GlcNAc(b1-6)GalNAc
Outline: as §1

[9] = biological target: Neu5Ac(a2-3)Gal(b1-4)GlcNAc(b1-6)[Gal(b1-3)]GalNAc
Outline: as §1

[10] = biological target: Neu5Ac(a2-3)[GalNAc(b1-4)]Gal(b1-4)GlcNAc
Outline: as §1

[11] = biological target: Neu5Ac(a2-3)[Neu5Ac(a2-6)]GalNAc
Outline: as §1

Neu5Ac(a2-6)Gal(b1-4)Glc = biological target: Neu5Ac(a2-6)Gal(b1-4)Glc
Outline: as §1

[12] = biological target: Neu5Ac(a2-6)Gal(b1-4)GlcNAc(b1-2)Man(a1-3)[Neu5Ac(a2-6)Gal(b1-4)GlcNAc(b1-2)Man(a1-6)]Man(b1-4)GlcNAc(b1-4)[Fuc(a1-6)]GlcNAc
Outline: as §1

[13] = biological target: Neu5Ac(a2-6)Gal(b1-4)GlcNAc(b1-2)Man(a1-6)[Man(a1-3)]Man(b1-4)GlcNAc(b1-4)GlcNAc
Outline: as §1

[14] = biological target: Neu5Ac(a2-6)Gal(b1-4)GlcNAc(b1-2)[Neu5Ac(a2-6)Gal(b1-4)GlcNAc(b1-4)]Man(a1-3)[GlcNAc(b1-4)][Neu5Ac(a2-6)Gal(b1-4)GlcNAc(b1-2)[Neu5Ac(a2-6)Gal(b1-4)GlcNAc(b1-6)]Man(a1-6)]Man(b1-4)GlcNAc(b1-4)GlcNAc
Outline: as §1

[15] = biological target: Neu5Ac(a2-6)Gal(b1-4)GlcNAc(b1-3)Gal(b1-3)GlcNAc
Outline: as §1

[16] = biological target: Neu5Ac(a2-6)Gal(b1-4)GlcNAc(b1-3)Gal(b1-4)GlcNAc(b1-3)Gal(b1-4)GlcNAc(b1-2)Man(a1-3)[Neu5Ac(a2-6)Gal(b1-4)GlcNAc(b1-3)Gal(b1-4)GlcNAc(b1-3)Gal(b1-4)GlcNAc(b1-2)Man(a1-6)]GalNAc
Outline: as §1

[17] = biological target: Neu5Gc(a2-3)Gal(b1-3)[Fuc(a1-4)]GlcNAc
Outline: as §1

Fuc(a1-2)Gal(b1-3)GalNAc = biological target: Fuc(a1-2)Gal(b1-3)GalNAc
Outline: as §1

[18] = biological target: Fuc(a1-2)Gal(b1-3)GlcNAc(b1-3)[Fuc(a1-3)[Gal(b1-4)]GlcNAc(b1-6)]Gal(b1-4)Glc
Outline: as §1

[19] = biological target: Fuc(a1-2)Gal(b1-3)[Fuc(a1-4)]GlcNAc(b1-2)Man(a1-3)[Fuc(a1-2)Gal(b1-3)[Fuc(a1-4)]GlcNAc(b1-2)Man(a1-6)]Man(b1-4)GlcNAc(b1-4)GlcNAc
Outline: as §1

[20] = biological target: Fuc(a1-2)Gal(b1-3)[Fuc(a1-4)]GlcNAc(b1-3)[Gal(b1-4)GlcNAc(b1-6)]Gal(b1-4)Glc
Outline: as §1

Fuc(a1-2)Gal(b1-4)Glc = biological target: Fuc(a1-2)Gal(b1-4)Glc
Outline: as §1

[21] = biological target: Fuc(a1-2)Gal(b1-4)[Fuc(a1-3)]GlcNAc(b1-2)Man(a1-3)[Fuc(a1-2)Gal(b1-4)[Fuc(a1-3)]GlcNAc(b1-2)Man(a1-6)]Man(b1-4)GlcNAc(b1-4)GlcNAc
Outline: as §1

[22] = biological target: Fuc(a1-2)[Gal(a1-3)]Gal(b1-4)GlcNAc
Outline: as §1

[23] = biological target: Fuc(a1-2)[GalNAc(a1-3)]Gal(b1-3)GlcNAc(b1-2)Man(a1-3)[Fuc(a1-2)[GalNAc(a1-3)]Gal(b1-3)GlcNAc(b1-2)Man(a1-6)]Man(b1-4)GlcNAc(b1-4)GlcNAc
Outline: as §1

[24] = biological target: Fuc(a1-2)[GalNAc(a1-3)]Gal(b1-4)GlcNAc(b1-3)Gal(b1-4)GlcNAc
Outline: as §1

[25] = biological target: Fuc(a1-2)[GalNAc(a1-4)]Gal(b1-4)GlcNAc
Outline: as §1

[26] = biological target: Fuc(a1-3)[Gal(b1-4)]GlcNAc(b1-3)GalNAc
Outline: as §1

Gal(a1-3)Gal(b1-4)GlcNAc = biological target: Gal(a1-3)Gal(b1-4)GlcNAc
Outline: as §1

[27] = biological target: Gal(a1-3)Gal(b1-4)[Fuc(a1-3)]GlcNAc(b1-2)Man(a1-3)[Gal(a1-3)Gal(b1-4)[Fuc(a1-3)]GlcNAc(b1-2)Man(a1-6)]Man(b1-4)GlcNAc(b1-4)GlcNAc
Outline: as §1

Gal(a1-3)GalNAc = biological target: Gal(a1-3)GalNAc
Outline: as §1

[28] = biological target: Gal(a1-4)Gal(b1-3)GlcNAc(b1-2)Man(a1-3)[Gal(a1-4)Gal(b1-3)GlcNAc(b1-2)Man(a1-6)]Man(b1-4)GlcNAc(b1-4)GlcNAc
Outline: as §1

[29] = biological target: Gal(b1-3)GlcNAc(b1-2)Man(a1-3)[Gal(b1-3)GlcNAc(b1-2)Man(a1-6)]Man(b1-4)GlcNAc(b1-4)GlcNAc
Outline: as §1

[30] = biological target: Gal(b1-3)GlcNAc(b1-3)Gal(b1-4)GlcNAc(b1-6)[Gal(b1-3)GlcNAc(b1-3)]Gal(b1-4)Glc
Outline: as §1

[31] = biological target: Gal(b1-3)[Fuc(a1-4)]GlcNAc(b1-3)Gal(b1-4)GlcNAc
Outline: as §1

Gal(b1-4)Glc6S = biological target: Gal(b1-4)Glc6S
Outline: as §1

[32] = biological target: Gal(b1-4)GlcNAc(b1-3)Gal(b1-4)GlcNAc
Outline: as §1

[33] = biological target: Gal(b1-4)GlcNAc(b1-3)[Gal(b1-4)GlcNAc(b1-6)]GalNAc
Outline: as §1

[34] = biological target: GalNAc(b1-3)Gal(a1-6)Gal(b1-4)Glc
Outline: as §1

[35] = biological target: GlcNAc(b1-2)Man(a1-3)[GlcNAc(b1-2)Man(a1-6)]Man(b1-4)GlcNAc(b1-4)GlcNAc
Outline: as §1

GlcNAc(b1-3)Man = biological target: GlcNAc(b1-3)Man
Outline: as §1

Kdn(a2-3)Gal(b1-4)Glc = biological target: Kdn(a2-3)Gal(b1-4)Glc
Outline: as §1

[36] = biological target: Man(a1-2)Man(a1-3)[Man(a1-2)Man(a1-6)]Man
Outline: as §1

Man(a1-3)[Man(a1-6)]Man = biological target: Man(a1-3)[Man(a1-6)]Man
Outline: as §1

[37] = biological target: Neu5Ac(a2-3)Gal(b1-3)GalNAc(b1-4)[Neu5Ac(a2-3)]Gal(b1-4)Glc
Outline: as §1

Neu5Ac(a2-3)Gal(b1-4)Glc = biological target: Neu5Ac(a2-3)Gal(b1-4)Glc
Outline: as §1

[38] = biological target: Neu5Ac(a2-3)Gal(b1-4)GlcNAc(b1-3)Gal(b1-4)GlcNAc
Outline: as §1

B1: Als3-N (Candida albicans) (protein)
chain: KTITGVFNSFNSLTWSNAATYNYKGPGTPTWNAVLGWSLDGTSASPGDTFTLNMPCVFKFTTSQTSVDLTAHGVKYATCQFQAGEEFMTFSTLTCTVSNTLTPSIKALGTVTLPLAFNVGGTGSSVDLEDSKCFTAGTNTVTFNDGGKKISINVDFERSNVDPKGYLTDSRVIPSLNKVSTLFVAPQCANGYTSGTMGFANTYGDVQIDCSNIHVGITKGLNDWNYPVSSESFSYTKTCSSNGIFITYKNVPAGYRPFVDAYISATDVNSYTLSYANEYTCAGGYWQRAPFTLRWTGYRNSDAGSNGIVIVATTRTVTDSTTAVTTLPFDPNRDKTKTIEILKPIPTTTITTSYVGVTTSYLTKTAPIGETATVIVDIPYHTTTTVTSKWTGTITSTTTHTNPTDSIDTVIVQVP
Man(a1-2)Man(a1-3)Man
  glycan array binding signal (z-score): -0.226
[1]
  glycan array binding signal (z-score): -0.361
[2]
  glycan array binding signal (z-score): -0.29
[3]
  glycan array binding signal (z-score): -0.11
[4]
  glycan array binding signal (z-score): -0.237
[5]
  glycan array binding signal (z-score): -0.08
[6]
  glycan array binding signal (z-score): 4.72
[7]
  glycan array binding signal (z-score): 0.08
[8]
  glycan array binding signal (z-score): -0.202
[9]
  glycan array binding signal (z-score): -0.233
[10]
  glycan array binding signal (z-score): 2.21
[11]
  glycan array binding signal (z-score): -0.049
Neu5Ac(a2-6)Gal(b1-4)Glc
  glycan array binding signal (z-score): -0.187
[12]
  glycan array binding signal (z-score): -0.102
[13]
  glycan array binding signal (z-score): -0.309
[14]
  glycan array binding signal (z-score): -0.151
[15]
  glycan array binding signal (z-score): -0.283
[16]
  glycan array binding signal (z-score): 2.56
[17]
  glycan array binding signal (z-score): -0.341

B2: SAG3 (Toxoplasma gondii), Q9BJ39 (protein)
chain: MQLWRRRAAGPASLGRQSLPLGCFFAAFGLCVLSAILGTGERGLFVAAGNSRRKITYFGTLTQKAPNWYRCSSTRAKEEVVGHVTLNKEHPDMTIECVDDGLGGEFLPLEGARSSYPRVCHIDAKDQDDCERNRGFLTDYIPGAKQYWYKIEKVEQNGEQSVLYKFTVPWILLPPAKQRYKVGCRYPNHEYCFVEVTVEPTPPMVEGKRVTCGYSESGPVNLEVDLSKNANFIEIRCGEQHHPQPSTYTLQYCSGDSVDPQKCSPQSLTNIFYDYSSSWWKGKLNGPDGATLTIPPGGFPEEDKSFLVGCSLTVDGPPFCNVKVRVAGNPRKWERGGGGHPGSGGLQPGTDGETQAGTGSSAGASSRMASVALAFLLGLLVHVAA
Fuc(a1-2)Gal(b1-3)GalNAc
  glycan array binding signal (z-score): -0.359
[18]
  glycan array binding signal (z-score): 0.235
[19]
  glycan array binding signal (z-score): 6.32
[20]
  glycan array binding signal (z-score): 0.4
Fuc(a1-2)Gal(b1-4)Glc
  glycan array binding signal (z-score): -0.397
[21]
  glycan array binding signal (z-score): 2.31
[22]
  glycan array binding signal (z-score): 0.112
[23]
  glycan array binding signal (z-score): -0.473
[24]
  glycan array binding signal (z-score): -0.084
[25]
  glycan array binding signal (z-score): -0.046
[26]
  glycan array binding signal (z-score): 2.86
Gal(a1-3)Gal(b1-4)GlcNAc
  glycan array binding signal (z-score): -0.223
[27]
  glycan array binding signal (z-score): 4.74
Gal(a1-3)GalNAc
  glycan array binding signal (z-score): -0.176
[28]
  glycan array binding signal (z-score): -0.051
[29]
  glycan array binding signal (z-score): 0.157
[30]
  glycan array binding signal (z-score): 0.551
[31]
  glycan array binding signal (z-score): -0.077
Gal(b1-4)Glc6S
  glycan array binding signal (z-score): -0.304
[32]
  glycan array binding signal (z-score): 0.013
[33]
  glycan array binding signal (z-score): -0.475
[34]
  glycan array binding signal (z-score): -0.162
[35]
  glycan array binding signal (z-score): -0.352
GlcNAc(b1-3)Man
  glycan array binding signal (z-score): 0.13
Kdn(a2-3)Gal(b1-4)Glc
  glycan array binding signal (z-score): 0.107
[36]
  glycan array binding signal (z-score): -0.088
Man(a1-3)[Man(a1-6)]Man
  glycan array binding signal (z-score): 0.34
[37]
  glycan array binding signal (z-score): -0.184
Neu5Ac(a2-3)Gal(b1-4)Glc
  glycan array binding signal (z-score): -0.168
[38]
  glycan array binding signal (z-score): -0.053
